Assay outcomes: PubChem BioAssay, National Center for Advancing Translational Sciences (NCATS)
HEK293 tox: HEK 293 cell cytotoxicity | HEK 293 viability, ATP luminescence (CellTiter-Glo), 48-72 h | Potency, µM (top dose mostly 115 µM), inactives show top-dose activity change, negative = cytotoxicity, actives largely listed as inhibitors | hit rate 6.6% among 94,000 | AID 1345083; also: nearly all actives have a fitted effect of over 60% in size
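250 HEK 293 cells/well; compound by pintool; incubated 48 or 72 hr at 37 degree Celsius; CellTiter-Glo added, 10 min RT, luminescence imaged.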
FLuc inh: Photinus pyralis luciferase inhibition | AID 1347043 | hit rate 2.5% among 76,000 | Potency, µM (highest dose often 115 µM), most hits filed as inhibitors | purified P. pyralis luciferase, luminescence, biochemical | P08659; also: nearly all actives have a fitted effect of over 65% in size
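Luminescence read by CCD imager after adding enzyme (10nM final) to wells holding compound, titrated in qHTS. Substrates 10uM each D-luciferin and ATP; buffer 50mM Tris acetate pH 7.5, 10mM Mg acetate, Tween-20, BSA.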
hNpr1 antagonist: antagonists of human natriuretic peptide receptor Npr1. P16066. HEK293 hNpr1 GloSensor cGMP, ANP-stimulated luminescence. Potency, µM (titrated, usually from 46.3 µM), without a hit: top-dose activity change, negative = inhibition, hits mostly inhibitors. hit rate 1.6% among 76,000. AID 1347048; calls by dose curve; also: nearly all actives have a fitted effect of over 60% in size
Target sequence (P16066 whole entry, looked up): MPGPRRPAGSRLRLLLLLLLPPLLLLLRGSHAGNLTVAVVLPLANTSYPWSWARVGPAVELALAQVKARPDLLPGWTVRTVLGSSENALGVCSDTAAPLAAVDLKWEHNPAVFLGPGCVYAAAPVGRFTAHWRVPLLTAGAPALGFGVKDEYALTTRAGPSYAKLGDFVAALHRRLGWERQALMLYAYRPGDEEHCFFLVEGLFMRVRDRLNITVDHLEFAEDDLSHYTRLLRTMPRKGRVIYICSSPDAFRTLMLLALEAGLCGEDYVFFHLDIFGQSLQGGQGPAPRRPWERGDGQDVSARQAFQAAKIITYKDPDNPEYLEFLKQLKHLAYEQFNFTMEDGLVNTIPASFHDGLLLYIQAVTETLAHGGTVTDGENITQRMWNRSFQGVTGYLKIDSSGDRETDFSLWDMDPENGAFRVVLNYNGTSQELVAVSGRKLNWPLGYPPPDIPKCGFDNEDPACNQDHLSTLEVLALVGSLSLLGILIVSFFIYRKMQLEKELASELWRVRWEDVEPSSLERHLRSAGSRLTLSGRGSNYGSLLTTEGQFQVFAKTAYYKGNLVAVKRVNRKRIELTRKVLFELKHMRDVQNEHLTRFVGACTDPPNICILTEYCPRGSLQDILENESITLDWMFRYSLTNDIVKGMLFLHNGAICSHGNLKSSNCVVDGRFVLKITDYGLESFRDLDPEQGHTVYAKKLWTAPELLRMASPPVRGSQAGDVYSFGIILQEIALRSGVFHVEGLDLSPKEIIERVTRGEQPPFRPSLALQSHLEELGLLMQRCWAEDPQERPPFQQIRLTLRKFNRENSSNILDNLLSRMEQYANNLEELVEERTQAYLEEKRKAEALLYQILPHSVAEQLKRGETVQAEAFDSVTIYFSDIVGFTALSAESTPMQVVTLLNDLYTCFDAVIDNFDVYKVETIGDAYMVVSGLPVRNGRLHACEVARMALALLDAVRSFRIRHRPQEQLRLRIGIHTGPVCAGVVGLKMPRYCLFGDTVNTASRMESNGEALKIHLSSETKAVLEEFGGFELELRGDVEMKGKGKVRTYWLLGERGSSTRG
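Compound pre-incubated 30 min at room temperature on GloSensor-loaded HEK293 cells stably carrying hNpr1 and the pGS-40F cGMP biosensor. Stimulation uses hNppA at 0.1 nM final; luminescence is taken at baseline and 20 min post-agonist.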
NIH3T3 tox: cytotoxic compounds in NIH 3T3 cells. NIH 3T3 viability, CellTiter-Glo ATP luminescence, 48-72 h. Potency, µM (doses to about 96.7 µM), for inactives: top-dose activity change, negative = cytotoxicity, usual class: inhibitors. hit rate 4.3% among 94,000. AID 1345082; also: nearly all actives have a fitted effect of over 55% in size
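Cytotoxicity is measured as loss of cellular ATP: NIH 3T3 cells (400/well) are exposed to compound for 48 or 72 hr at 37 °C, then CellTiter-Glo luminescence is imaged after 10 min at room temperature.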
GPT2 inhibitor: inhibitors of human GPT2 alanine aminotransferase | Q8TD30 | Recombinant GPT2, coupled pyruvate oxidase/HRP Amplex Red fluorescence | Potency, µM (doses to about 57.7 µM), inactives show at the highest dose activity change, negative = inhibition, hits mostly inhibitors | hit rate 0.25% among 100,000 | AID 1671188; also: nearly all actives have a fitted effect of over 60% in size
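Inhibition is scored from Amplex Red fluorescence generated when pyruvate oxidase and HRP act on pyruvate released by GPT2. Reactions contain 10ng/uL enzyme, 250uM a-KG and 2mM L-alanine and run 30 min at room temperature.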
* marks the source's active call; other numbers are inactive results; [ ] = remark or other dose. Compounds with a hit are over-represented: about 10% of the library has one in this group of screens. Unless noted, calls follow the shape of the dose curve; as a rule, active = well fitted curve in the direction sought with a large enough effect; inconclusive = small, poorly fitted or top-dose-only effect, or another doubt; inactive = no such curve, though single readings can be large; an effect the other way counts as inactive or inconclusive. % is scaled to controls: 0 for no effect and ±100 for the full control effect; potency is read from the fitted curve at half-maximal effect.

CCS(=O)(=O)N1CCN(c2ccc(Nc3ncc(C(N)=O)c(NC4CC4)n3)cc2)CC1 was read as GPT2 inhibitor inactive.
Cc1cc(C(=O)N2CCC3(CCCN(C4CCOCC4)C3=O)C2)no1 (configuration not stated) was read as HEK293 tox 5%, FLuc inh inactive, hNpr1 antagonist 0%, NIH3T3 tox 3% and GPT2 inhibitor -1%.
For CCc1ccc(N2CC(c3noc(-c4ccc(N(C)C)cc4)n3)CC2=O)cc1 (configuration not stated) the results were HEK293 tox -5%, FLuc inh inactive, hNpr1 antagonist -5%, NIH3T3 tox -16% and GPT2 inhibitor inconclusive.
Screening CC(C(=O)N1CCCN(c2cc(-c3ccc(Cl)cc3)[nH]n2)CC1)c1ccccc1 (configuration not stated) returned HEK293 tox 40µM*, FLuc inh inconclusive, hNpr1 antagonist inconclusive, NIH3T3 tox 35µM* and GPT2 inhibitor inconclusive.
Screening CC(C)CNC(=O)c1coc(COc2ccc3c(c2)C(c2cccc(F)c2)N(C(=O)C2CC2)CC3)n1 (configuration not stated) returned HEK293 tox 14µM*, FLuc inh inactive, hNpr1 antagonist inconclusive, NIH3T3 tox 13µM* and GPT2 inhibitor -5%.
`COc1ccc(CN2CCC3(CC2)OC(=O)N(Cc2ccccc2C#N)C3(C)c2ccccc2)cc1O` (configuration not stated) gave HEK293 tox 45µM*, FLuc inh inactive, hNpr1 antagonist -19%, NIH3T3 tox inconclusive and GPT2 inhibitor -1%.
Screening O=C(NCCCc1ccccc1)C1CCN(c2ccnc3ccnn23)CC1 returned HEK293 tox 40µM*, NIH3T3 tox inconclusive and GPT2 inhibitor inactive.
`CCc1ccc(S(=O)(=O)N2C[C@@H](F)C[C@H]2C(=O)N2CCc3ccccc3C2)cc1` gave HEK293 tox -24%, FLuc inh inactive, hNpr1 antagonist -9%, NIH3T3 tox -26% and GPT2 inhibitor inactive.
`COC(=O)c1ccc(COC[C@@H]2CN(C(C)C)S(=O)(=O)[C@H]2c2ccccc2)cc1` gave HEK293 tox 40µM* and NIH3T3 tox inconclusive.
Screening Cc1noc(-c2cccc(F)c2)c1C(=O)NCc1cccc2ccccc12 returned HEK293 tox inconclusive, FLuc inh inactive, hNpr1 antagonist 1%, NIH3T3 tox -17% and GPT2 inhibitor inactive.
`C[C@H](C(=O)N1CCCC1)[C@@H]1CC[C@@]2(C)Cc3sc(-c4ccsc4)nc3[C@@H](C)[C@@H]2[C@H]1O` gave HEK293 tox inconclusive, FLuc inh 11µM*, hNpr1 antagonist -19%, NIH3T3 tox -26% and GPT2 inhibitor -4%.
For Cc1nn(-c2ccc(C(F)(F)F)cc2)c(C)c1[C@@H]1C=C[C@@H](NC(=O)CSCC(=O)O)C1 the results were HEK293 tox inconclusive, FLuc inh inactive, hNpr1 antagonist -2%, NIH3T3 tox -14% and GPT2 inhibitor 1%.
For Cc1cc(Br)ccc1NC(=O)C[C@H]1NC(=O)c2ccccc2NC1=O the results were HEK293 tox inconclusive, FLuc inh inactive, hNpr1 antagonist -8%, NIH3T3 tox 20µM* and GPT2 inhibitor -4%.
`Cc1noc(C)c1-c1cc2c(c(-c3cccc(OC(C)C)c3)c1)C(=O)N(C)C2` gave HEK293 tox inconclusive, FLuc inh inactive, hNpr1 antagonist 1.8µM*, NIH3T3 tox inconclusive and GPT2 inhibitor 3%[88.5 µM].
Screening CNC(=O)c1cccc(-c2cnc3[nH]cc(CC(=O)NC4CCC4)c3c2)c1 returned HEK293 tox inconclusive, FLuc inh inconclusive, hNpr1 antagonist 2%[70.6 µM], NIH3T3 tox 40µM* and GPT2 inhibitor inactive.
For O=C(c1nc2c(o1)CCN(Cc1cccc(Cl)c1)CC2)N1CCOCC1 the results were HEK293 tox inconclusive, FLuc inh inactive, hNpr1 antagonist inconclusive, NIH3T3 tox inconclusive and GPT2 inhibitor 4%[88.5 µM].
COc1ccccc1Nc1ccnc(N2CCCC(C(=O)NCc3cccc(F)c3)C2)n1 (configuration not stated) was read as HEK293 tox 11µM*, NIH3T3 tox 13µM* and GPT2 inhibitor -1%.
NCCO[C@H]1C[C@@H](O)C12CCN(C(=O)c1ccc(=O)[nH]c1)CC2 was read as HEK293 tox -8%, FLuc inh inactive, hNpr1 antagonist 5%, NIH3T3 tox -17% and GPT2 inhibitor 0%.
`CCCc1nnc(NC(=O)C2c3ccccc3C(=O)N(CCOC)C23CCCCC3)s1` (configuration not stated) gave HEK293 tox inconclusive, FLuc inh inactive, hNpr1 antagonist -2%, NIH3T3 tox inconclusive and GPT2 inhibitor inactive.
Screening Fc1ccc2nc(CO[C@H]3CN(Cc4cnc5ccccc5c4)C[C@H]3F)[nH]c2c1 returned HEK293 tox 71µM*, FLuc inh inactive, hNpr1 antagonist inconclusive, NIH3T3 tox inconclusive and GPT2 inhibitor -2%[88.5 µM].
Screening CC(C)c1nc2c(c(-c3ccc(O)cc3)n1)CCN(Cc1cccc3ccccc13)CC2 returned HEK293 tox 25µM*, FLuc inh inactive, hNpr1 antagonist inconclusive, NIH3T3 tox inconclusive and GPT2 inhibitor inactive.
Screening CCCn1ncc(CN2CC[C@H](N3CCN(C)CC3)[C@H](CCC(=O)O)C2)c1C returned HEK293 tox -23%, FLuc inh inactive, hNpr1 antagonist -2%, NIH3T3 tox -5% and GPT2 inhibitor 1%.
For COc1ccc(NC(=O)CCc2ccc3c(c2)CN(C(=O)NC(C)C)CCO3)cn1 the results were HEK293 tox 79µM*, FLuc inh inactive, hNpr1 antagonist -30%, NIH3T3 tox -10% and GPT2 inhibitor inactive.
`CCC(C)NC(=O)c1cc(-c2cccc(F)c2)nc2c1cnn2C` (configuration not stated) gave HEK293 tox 89µM* and NIH3T3 tox inconclusive.
Screening C=CCNC(=O)Cc1ccc(N(Cc2ccc(OC)cc2)C(=O)c2ccco2)cc1 returned HEK293 tox inconclusive, FLuc inh inactive, hNpr1 antagonist -3%, NIH3T3 tox -29% and GPT2 inhibitor -18%.
Screening Cc1ccc(S(=O)(=O)N2CCc3nc4cc[nH]n4c(=O)c3C2)cc1C returned HEK293 tox 5%, FLuc inh inactive, hNpr1 antagonist 1%, NIH3T3 tox inactive and GPT2 inhibitor -5%.
